Source: PubChem BioAssay (Tox21)
Results filed as inconclusive are left out. Entries that show only a call come without a potency. Values without a mark were called inactive. Activity calls are given as the source filed them. Calls come from the whole dose curve; as a rule, active = well fitted inhibition curve with a large enough effect in the repeat runs; inconclusive = weak or mixed curves; inactive = no such curve, though single readings can be large or run the other way.

Target: Cytochrome P450 1A2 (Homo sapiens) (UniProt P05177)
Sequence (P05177 whole entry, looked up): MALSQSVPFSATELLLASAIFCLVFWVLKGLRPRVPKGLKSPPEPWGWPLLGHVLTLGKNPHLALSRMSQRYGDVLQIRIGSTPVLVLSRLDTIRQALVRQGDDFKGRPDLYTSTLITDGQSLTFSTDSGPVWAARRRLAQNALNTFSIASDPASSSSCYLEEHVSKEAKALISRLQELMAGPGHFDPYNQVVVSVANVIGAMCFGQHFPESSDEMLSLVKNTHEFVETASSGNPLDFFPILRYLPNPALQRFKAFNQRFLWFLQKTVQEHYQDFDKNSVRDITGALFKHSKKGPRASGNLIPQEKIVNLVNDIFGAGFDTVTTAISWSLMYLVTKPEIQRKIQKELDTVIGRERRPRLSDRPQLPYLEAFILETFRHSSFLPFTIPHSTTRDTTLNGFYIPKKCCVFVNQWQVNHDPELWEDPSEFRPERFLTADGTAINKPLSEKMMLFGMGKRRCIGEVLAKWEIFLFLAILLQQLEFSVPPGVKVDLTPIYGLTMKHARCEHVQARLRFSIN
Test: Cytochrome P450 Family 1 Subfamily A Member 2 (CYP1A2) small molecule antagonists: luciferase reporter qHTS assay (AID 1671199); note: nearly all actives have a fitted effect of over 50% in size
Conditions: P450-Glo CYP1A2 enzyme, luciferin luminescence, 1 h; series mostly up to 115 µM
Text: National Center for Advancing Translational Sciences [NCATS]
U.S. Environmental Protection Agency [EPA]
National Institutes of Environmental Health Sciences [NIEHS]
National Toxicology Program [NTP]
U.S. Food and Drug Administration [FDA]
Cytochrome P450 (CYP) enzymes are membrane-bound hemeproteins that play a key role in metabolism of drugs and xenobiotics. Evaluation of the effect of chemicals on CYP isozymes is useful to minimize the adverse drug reactions and toxicities in drug development process. Tox21 chemicals were tested for their effect on CYP enzyme activities by using P450-Glo (TM) screening systems (Promega Corporation, Madison, WI). These systems provide a luminescent method containing proluciferin substrates and are converted to luciferin products by CYP isozymes. The luciferin products formed are detected with a luciferin detection reagent, and the amount of light produced is proportional to CYP activity. P450-Glo (TM) CYP1A2 screening system (Catalog. No. V9770) was used to detect the compounds that interfere in CYP1A2 activity. The positive control compound used for CYP1A2 assay is furafylline (Sigma-Aldrich, St. Louis, MO).
Tox21 Assay Protocol Summary:
Two ul of enzyme-substrate mix was dispensed into medium binding white/solid 1536-well plates (Greiner Bio-One North America Inc., Monroe, NC) using a BioRaptr Flying Reagent Dispenser (FRD, Beckman Coulter, Brea, CA). Compounds dissolved in DMSO and positive control (furafyllline) were transferred to the assay plates at 23 nl using a Pintool station (Wako, San Diego, CA). The assay plates were incubated at room temperature for 10 min. Then 2 ul of NADPH regeneration solution was added to each well of the assay plates using an FRD and incubated at room temperature for 1 h. The reaction was stopped by adding 4 ul of detection reagent using an FRD and after 20 min incubation at room temperature the luminescence signal was measured using a ViewLux plate reader (Perkin Elmer, Shelton, CT). Data were expressed as relative luminescence units.
Potency is the fitted concentration of half-maximal effect.

Structure (SMILES)	Potency	activity change, negative = inhibition
CC1c2ccccc2CN1NC(=O)c1ccc(Cl)c(S(N)(=O)=O)c1 (stereo not given)	inactive	–
CCC(C(=O)OCCN1CCOC(c2ccccc2)C1C)c1ccccc1 (stereo not given)	inactive	–
COC(=O)CCCCC(CCSS/C(CCO)=C(\C)N(C=O)Cc1cnc(C)nc1N)SC(C)=O (stereo not given)	inactive	–
CCN1CCCC1CN (stereo not given)	inactive	–
N[C@@H](CSCCCO)C(=O)O	–	12.2% [at 23.6 µM]
OCC1CCC(CO)CC1 (stereo not given)	inactive	–
COP(=O)(O)OP(=O)(O)OC	inactive	–
Cc1c(NC(=O)c2cccnc2)c(=O)n(-c2ccccc2)n1C	inactive	–
CCCC(CC)c1ccccc1 (stereo not given)	inactive	–
CC(=O)OC(C)=O	inactive	–
CC(=O)c1cc(C)oc1C	inactive	–
CC(C)CO	inactive	–
CC(Oc1cc(Cl)ccc1Cl)C(=O)O (stereo not given)	inactive	–
c1ccc(B(c2ccccc2)c2ccccc2)cc1	22.4 µM (active)	–
N#CCC(=O)NN	inactive	–
Cc1cc(C)c(C(=O)O)c(C)c1	39.9 µM (active)	–
CCCCSCCCC	inactive	–
COC(=O)CCCCC(=O)O	inactive	–
O=Cc1cc2ccccc2o1	31.7 µM (active)	–
CC(C)NC(=O)c1ccc(C=O)cc1	34.7 µM (active)	–

Structure (SMILES)	Potency	activity change, negative = inhibition
CCCc1ccc(O)cc1	44.8 µM (active)	–
C/C(=C1\CCOC(=O)S1)N(C=O)Cc1cnc(C)nc1N	inactive	–
CO[Si](CCCn1c(=O)n(CCC[Si](OC)(OC)OC)c(=O)n(CCC[Si](OC)(OC)OC)c1=O)(OC)OC	inactive	–
CC1(C)O[C@H]2CC(=O)OC[C@]23[C@H]2CC[C@@]4(C)[C@H](c5ccoc5)OC(=O)[C@H]5O[C@]54[C@]2(C)C(=O)C[C@@H]13	inactive	–
C=CC(=O)OCC1CCCO1 (stereo not given)	inactive	–
O=C=NCC1CCCC(CN=C=O)C1 (stereo not given)	inactive	–
[O-][n+]1cccc(/C(Cl)=N/OC[C@@H](O)CN2CCCCC2)c1	inactive	–
O=C[O][Al]([O]C=O)[O]C=O	inactive	–
O=C(CN1CCNCC1)NC1CCCCC1	inactive	–
CN(C)CC/C=C1/c2ccccc2COc2ccc(CC(=O)O)cc21	inactive	–
O=C(O)CONC(=O)c1ccccc1	inactive	–
Cc1ccc(N)cc1S(=O)(=O)O	39.9 µM (active)	–
CCNC(=O)NCc1cccc(Cl)c1	inactive	–
CCCCOCC(C)O (stereo not given)	inactive	–
Cn1c(=O)c2[nH]c(Br)nc2n(C)c1=O	24.5 µM (active)	–
O=S(=O)(O)c1ccc2c(N=Nc3ccc(S(=O)(=O)O)c4ccccc34)c(O)c(S(=O)(=O)O)cc2c1	–	-17.3% [at 10.5 µM]
Nc1nc(-c2ccccc2)c(Br)c(=O)[nH]1	inactive	–
Cn1nnc2c(C(N)=O)ncn2c1=O	inactive	–
CCCCCCCCCCCCCBr	22.4 µM (active)	–
CCCCCC(C)O (stereo not given)	inactive	–
